Source: PubChem (National Center for Advancing Translational Sciences (NCATS))
IL-1B inflam inh: inhibitors of inflammasome signaling (IL-1 beta secretion) | THP-1 LPS/ATP IL-1B secretion, AlphaLISA, 16 h; hits give low values | activity change, % at 57.5 µM | actives 4.7% (n = 360,000); in the data active means activity change below about -50%; inconclusive means mostly about -30% to -49%
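Secreted IL-1B measured by AlphaLISA bead assay after 16 h compound exposure of THP-1 cells; compounds (final up to 57.5 uM) added 1 h before LPS (250 ng/mL) and ATP (1.25 mM) stimulation; lower signal means less secretion.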
TDP1 cell CPT: DT40-hTDP1 cell growth loss with CPT; chicken DT40 Tdp1-/-;hTDP1 cells + 20 nM CPT, ATP luminescence, 48 h; Potency, µM (highest dose often 46.2 µM), without a hit: at the top dose activity change, negative = growth inhibition, most hits filed as inhibitors; actives 12% (n = 420,000); AID 686979; further: potency means the concentration at half of the fitted maximal effect; nearly all actives have a fitted effect of over 55% in size
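Chicken DT40 Tdp1-/- cells stably complemented with human TDP1 were seeded at 400 cells/well in medium containing 20 nM camptothecin, exposed to pin-transferred compounds, and grown at 37 °C for at least 48 hr. Viability was read as ATP luminescence.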
HT1080 IDH1KD tx: toxicity to HT-1080 IDH1 knockdown cells (counter line); actives 2% (n = 360,000); AID 686971; HT-1080 IDH1 knockdown viability, ATP luminescence, 48 h; Potency, µM (top dose mostly 46.1 µM), inactives show at the highest dose activity, negative = toxicity, actives largely listed as cytotoxic;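 further: potency means the concentration at half of the fitted maximal effect; 0% = DMSO wells and -100% = cell-free medium wells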
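Knockdown cells (IDH1KD HT-1080) received compounds 2 h after plating at 750 cells/well and were kept 48 h at 37 °C in 5% FBS RPMI. A CellTiter-Glo luminescence read gave % activity for curve fitting.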
DT40 TDP1 no CPT: qHTS for Inhibitors of human tyrosyl-DNA phosphodiesterase 1 (TDP1): qHTS in cells in absence of CPT; DT40 Tdp1-/- hTDP1 cells, no CPT, ATP luminescence, 48 h; Potency, µM (top dose mostly 46.2 µM), inactives show at the top dose activity change, negative = growth inhibition, most hits filed as inhibitors; actives 15% (n = 420,000); further: potency means the concentration at half of the fitted maximal effect; nearly all actives have a fitted effect of over 55% in size
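Camptothecin absent (DMSO only). Human TDP1-complemented DT40 knockout cells, 400 cells/well, 37 °C for minimum 48 hr; ATP measured via CellTiter-Glo, 30 min dark incubation, luminescence.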
ELG1 repair inh: ELG1-dependent DNA repair inhibition; HEK293T ELG1-luciferase reporter, luminescence, 16 h; DNA damage induced by 5-fluorouridine; Potency, µM (doses to about 46.1 µM), without a hit: at the highest dose activity change, negative = inhibition, usual class: inhibitors; actives 2.3% (n = 330,000); further: potency means the concentration at half of the fitted maximal effect; nearly all actives have a fitted effect of over 55% in size
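In this reporter screen, reduction of luminescence relative to DMSO vehicle indicated activity. Compounds and 5-fluorouridine were added together to 2,000 cells per well, incubated for 16 hr at 37 °C, then developed with ONE-Glo.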
HT1080NT lethal: kills 2HG-producing HT-1080-NT fibrosarcoma cells; HT-1080-NT fibrosarcoma viability, CellTiter-Glo ATP luminescence, 48 h; Potency, µM (highest dose often 46.1 µM), without a hit: at the top dose activity, negative = less viability, hits mostly cytotoxic; actives 1.6% (n = 360,000); AID 686970;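 further: NT is the 2HG producing partner of a matched IDH1 knockdown line; potency means the concentration at half of the fitted maximal effect; 0% = DMSO-treated cells and -100% = media-only wells without cells; nearly all actives have a fitted effect of over 55% in size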
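Viability by CellTiter-Glo luminescence after 48 h compound exposure at 37C of HT-1080-NT cells (750/well, RPMI, 5% FBS). % activity scaled between DMSO wells and medium-only wells, then curve-fitted and categorized by curve class.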
* hit, by the source's call; u = inconclusive; x = no result given; ! = repeats disagree; [ ] = another dose, or the depositor's remark. Compounds with a hit are over-represented: about 19% of the library has one in this group of screens. Unless noted, the call rests on the fitted dose curve; in most records, active means well fitted curve in the direction sought with a large enough effect; inconclusive means small, poorly fitted or top-dose-only effect, or another doubt; inactive means no such curve, though single readings can be large; an effect the other way counts as inactive or inconclusive. Unless noted, on the % scale 0 is the no-effect control and ±100 the full control effect.

SMILES	IL-1B inflam inh	TDP1 cell CPT	HT1080 IDH1KD tx	DT40 TDP1 no CPT	ELG1 repair inh	HT1080NT lethal
O=C(Cn1nc(C(=O)O)c2ccccc2c1=O)Nc1ccc(Cl)c(S(=O)(=O)N2CCOCC2)c1	-2.3	-25.3%	-13.4%	-17.7%	-2.0%	-1.0%
O=C(CCC(=O)c1ccc(Oc2ccccc2)cc1)Nc1ccc(C(=O)O)cc1	-6.2	1.6%	-2.8%	-2.7%	-0.6%	-1.0%
CSCCC(NC(=O)c1ccc(Cl)cc1Cl)C(=O)N1CCN(C(=O)c2ccccc2)CC1 (centres undefined)	u	u	11.0%	-4.8%	x	2.2%
Cn1cccc1Cc1nnc(SCC(=O)Nc2ccc(F)cc2F)n1-c1ccc(F)cc1	-9.7	u	4.0%	u	-6.9%	-1.4%
CCOc1ccc(NC(=O)NCCc2c(C)nn(C)c2C)cc1	x	6.7%	x	-27.2%	x	x
CCn1c(SCC(=O)Nc2nncs2)nnc1C(C)NC(=O)c1ccccc1Br (centres undefined)	-19.7	3.5%	12.9%	-21.5%	4.2%	-3.3%
Cc1cc2nc(C3CCN(CC4COc5ccccc5O4)CC3)[nH]c2cc1C (centres undefined)	u	7.31µM*	u	8.2µM*	u	14.6µM*
CC1(C(=O)Nc2nnc(SCc3ccccc3)s2)Cc2ccccc2C(=O)O1 (centres undefined)	14.3	u	10.9%	u	0.0%	-1.0%
Cc1ccc(/C=C/C(=O)NCC2COc3ccccc3O2)o1 (centres undefined)	-52.6*	16.4µM*	-3.7%	16.4µM*	-4.8%	-1.3%
CCc1ccc(OC(C)c2nc(-c3ccc(-n4cccc4)cc3)no2)cc1 (centres undefined)	x	-48.4%	x	u	x	x
Cc1cccc(-n2c(SCC(=O)Nc3ccccc3C)nc3c(oc4ccccc43)c2=O)c1	x	7.31µM*	x	5.17µM*	x	x
CC(C)N(Cc1cn[nH]c1-c1ccc(-c2ccccc2)cc1)Cc1nccn1C	-73.5*	u	20.6µM*	u	2.3%	14.6µM*
COc1cccc(NC(=O)N(Cc2cc3cc(C)cc(C)c3[nH]c2=O)CC2COCCO2)c1 (centres undefined)	u	u	-20.0%	u	7.31µM*	-16.7%
COc1cccc2c1C(=O)c1c(O)c3c(c(O)c1C2=O)C[C@@](O)(C(=O)CO)C[C@@H]3O[C@H]1C[C@H](N)[C@@H](O)[C@H](C)O1	-27.2	0.164µM*	0.517µM*	0.146µM*	x	0.259µM*
CCOC(=O)c1ccc(NC(=O)N2CCN(c3cccc(OC)c3)CC2)cc1	0.0	u	11.7%	18.4µM*	u	-4.2%
COc1ccc(OC)c(-c2cc(C(=O)Nc3c(C)nn(Cc4ccc(C)cc4)c3C)no2)c1	x	20.6µM*	x	18.4µM*	x	x
COc1ccccc1-c1nnc(C2CCN(S(=O)(=O)c3cccc([N+](=O)[O-])c3)CC2)o1	-1.8	u	-4.3%	20.6µM*	-34.1%	-6.5%
COC(=O)C[C@@H]1CC[C@@H](NC(=O)Nc2cc(F)ccc2F)[C@@H](CO)O1	-12.3	-16.5%	10.3%	-5.0%	x	14.0%
Cc1ccc(NC(=O)c2nc(S(C)(=O)=O)ncc2N(Cc2ccco2)Cc2ccco2)cc1	x	8.2µM*	x	11.6µM*	x	x
COc1cccc(C=NNC(=O)C(C)SC(C)C(=O)NN=Cc2cccc(OC)c2)c1 (centres undefined)	13.4	-1.7%	-3.2%	u	x	-2.4%
CC1C(=O)N(Cc2cn(CC3CCCCC3)nn2)CCS(=O)(=O)N1Cc1ccc(-c2ccc(Cl)c(Cl)c2)cc1 (centres undefined)	13.9	10.3µM*	-24.8%	9.2µM*	x	u
